According to PubChem BioAssay AID1159580 (chemical genetic matrix, 2015):
“And” between values parts separate entries of the source, which are not always exact repeats. Equal entries are not always repeated. Among all 5,500 compounds or so, about 2,000 (36%) were called active. Not shown: some 18% with an inconclusive outcome. No stated cut-off is given here; in the data, active means normalized growth mostly below about 0.91 (no sharp cut-off); inconclusive means no clear call, values can overlap the other calls; inactive means mostly above about 0.92. Some of the results follow.

Test: chemical genetic growth profiling, strain panel (AID 1159580);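 further: tested at 20 µM; growth read once vehicle control cultures reached saturation at 30 °C; 1 = growth at the plate median or of vehicle wells; lower values mean less growth of the strain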
Conditions: S. cerevisiae deletion strains, growth OD

Measured: normalized growth

NC(Cc1ccc(F)cc1)C(=O)O (configuration not stated)
inactive: locus YAL013W, strain DEP1, hits give low values 1.01 | locus YAL021C, strain ccr4, hits give low values 0.987 | locus YAL026C, strain drs2, hits give low values 1.03 | locus YAL030W, strain snc1, hits give low values 1.01 | locus YBL061C, strain skt5, hits give low values 1.03 | locus YBR009C, strain hhf1, hits give low values 1.03 | locus YBR021W, strain FUR4, hits give low values 0.99 | locus YBR023C, strain chs3, hits give low values 1.01 | locus YBR171W, strain sec66, hits give low values 1.03 | locus YBR229C, strain ROT2, hits give low values 1.01 | locus YBR231C, strain swc5, hits give low values 1.02 | locus YCL011C, strain gbp2, hits give low values 1.02 | locus YCL016C, strain dcc1, hits give low values 1.01 | locus YCL029C, strain bik1, hits give low values 1.03 | locus YCL061C, strain MRC1, hits give low values 1.01 | locus YCL069W, strain vba3, hits give low values 1.01 | locus YCR088W, strain abp1, hits give low values 1.02 | locus YDL005C, strain med2, hits give low values 1.01 | locus YDL035C, strain GPR1, hits give low values 1.01 | locus YDL040C, strain nat1, hits give low values 1 | locus YDL074C, strain BRE1, hits give low values 1.01 | locus YDL101C, strain DUN1, hits give low values 1.01 | locus YDL134C, strain PPH21, hits give low values 1.01 | locus YDL185W, strain tfp1, hits give low values 1.03 | locus YDL192W, strain arf1, hits give low values 1.02 | locus YDR001C, strain nth1, hits give low values 1.01 | locus YDR069C, strain doa4, hits give low values 1.02 | locus YDR101C, strain arx1, hits give low values 1.04 | locus YDR137W, strain rgp1, hits give low values 0.994 | locus YDR150W, strain NUM1, hits give low values 0.997 | locus YDR159W, strain sac3, hits give low values 1.02 | locus YDR162C, strain NBP2, hits give low values 1.02 | locus YDR195W, strain ref2 1.04 | locus YDR297W, strain sur2, hits give low values 1.02 | locus YDR318W, strain mcm21, hits give low values 1.02 | locus YDR334W, strain swr1, hits give low values 1.02 | locus YDR335W, strain msn5, hits give low values 1.02 | locus YDR388W, hits give low values 1.03 | locus YDR392W, strain spt3, hits give low values 0.923 | locus YDR502C, strain sam2, hits give low values 1.02 | locus YEL003W, strain gim4, hits give low values 1.02 | locus YEL037C, strain rad23, hits give low values 1.01 | locus YEL061C, strain CIN8 (second series), hits give low values 1.02 | locus YEL061C, strain CIN8, hits give low values 1 | locus YER015W, strain faa2, hits give low values 1.02 | locus YER016W, strain bim1, hits give low values 1.02 | locus YER110C, hits give low values 1.04 | locus YER111C, strain swi4, hits give low values 1.03 | locus YER155C, strain BEM2 (second series), hits give low values 1.04 | locus YER155C, strain BEM2, hits give low values 1 | locus YER167W, strain BCK2, hits give low values 1 | locus YFR010W, strain ubp6, hits give low values 1.01 | locus YGL078C, strain dbp3, hits give low values 1.02 | locus YGL086W, strain mad1, hits give low values 1 | locus YGL167C, strain pmr1, hits give low values 1.02 | locus YGL173C, strain kem1, hits give low values 1.02 | locus YGL227W, strain vid30, hits give low values 1.02 | locus YGL240W, strain doc1, hits give low values 1.03 | locus YGL248W, strain PDE1, hits give low values 1.02 | locus YGL253W, strain hxk2, hits give low values 1.04 | locus YGR135W, strain pre9, hits give low values 1.02 | locus YGR229C, strain SMI1, hits give low values 0.992 | locus YGR252W, strain gcn5, hits give low values 1.06 | locus YHR013C, strain ard1, hits give low values 1.01 | locus YHR027C, strain rpn1, hits give low values 1.01 | locus YHR030C, strain SLT2, hits give low values 1.01 and 1.02 | locus YHR079C, strain IRE1 (second series), hits give low values 1.03 | locus YHR079C, strain IRE1, hits give low values 1.02 | locus YHR094C, strain hxt1, hits give low values 1.02 | locus YHR129C, strain ARP1, hits give low values 1.01 | locus YHR142W, strain chs7, hits give low values 0.996 | locus YHR200W, strain rpn10, hits give low values 1.02 | locus YIL066C, strain RNR3, hits give low values 1.01 | locus YIL073C, strain SPO22, hits give low values 1.09 | locus YIL125W, strain kgd1, hits give low values 1.02 | locus YIR030C, strain dcg1, hits give low values 1.02 | locus YJL092W, strain hpr5, hits give low values 1.02 | locus YJL095W, strain BCK1 (second series), hits give low values 1.01 | locus YJL095W, strain BCK1, hits give low values 1.02 and 1.03 | locus YJL115W, strain asf1, hits give low values 1.01 | locus YJL129C, strain trk1, hits give low values 1.01 | locus YJL134W, strain LCB3, hits give low values 1 | locus YJL154C, strain vps35, hits give low values 1.01 | locus YJL164C, strain tpk1, hits give low values 0.966 | locus YJL166W, strain qcr8, hits give low values 1 | locus YJL168C, strain set2, hits give low values 1.01 | locus YJL187C, strain SWE1 (second series), hits give low values 1.03 | locus YJL187C, strain SWE1, hits give low values 1.02 | locus YJR043C, strain POL32, hits give low values 1 | locus YJR066W, strain TOR1, hits give low values 1 | locus YJR075W, strain HOC1, hits give low values 1.01 | locus YKL009W, strain mrt4, hits give low values 1 | locus YKL068W, hits give low values 1.01 | locus YKL085W, strain MDH1 (second series), hits give low values 1.02 | locus YKL085W, strain MDH1, hits give low values 1.02 | locus YKL160W, strain elf1, hits give low values 0.99 | locus YKR001C, strain vps1, hits give low values 1.01 | locus YKR026C, strain gcn3, hits give low values 1.03 | locus YKR091W, strain srl3, hits give low values 1.02 | locus YLL001W, strain dnm1, hits give low values 1 | locus YLL026W, hits give low values 1.01 | locus YLL041C, strain sdh2, hits give low values 1.01 | locus YLR027C, strain aat2, hits give low values 1.01 | locus YLR039C, strain RIC1, hits give low values 1.04 | locus YLR058C, strain SHM2, hits give low values 1.02 | locus YLR102C, strain apc9, hits give low values 1.03 | locus YLR113W, strain HOG1, hits give low values 1.03 | locus YLR221C, strain rsa3, hits give low values 0.993 | locus YLR258W, strain gsy2, hits give low values 1.02 | locus YLR262C, strain YPT6 (second series), hits give low values 0.997 | locus YLR262C, strain YPT6, hits give low values 1.06 | locus YLR268W, strain sec22, hits give low values 1.03 | locus YLR320W, strain mms22, hits give low values 1.02 | locus YLR330W, strain CHS5, hits give low values 1.01 | locus YLR342W, strain FKS1 (second series), hits give low values 0.979 | locus YLR342W, strain FKS1, hits give low values 1.02 | locus YLR357W, strain rsc2, hits give low values 1.01 | locus YLR370C, strain arc18, hits give low values 1.02 | locus YLR371W, strain rom2, hits give low values 1.02 | locus YLR384C, strain iki3, hits give low values 1.02 | locus YLR418C, strain cdc73, hits give low values 1.02 | locus YML016C, strain PPZ1, hits give low values 1 | locus YML032C, strain rad52, hits give low values 1.03 | locus YML120C, strain ndi1, hits give low values 1.01 | locus YML124C, strain tub3, hits give low values 1.02 | locus YMR058W, strain fet3, hits give low values 1.02 | locus YMR078C, strain ctf18, hits give low values 1.04 | locus YMR125W, strain sto1, hits give low values 1.04 | locus YMR129W, hits give low values 1.01 | locus YMR205C, strain PFK2, hits give low values 1.02 | locus YMR223W, strain ubp8, hits give low values 1.02 | locus YMR231W, strain pep5, hits give low values 1.02 | locus YMR263W, strain SAP30, hits give low values 1.01 | locus YMR307W, strain GAS1, hits give low values 1.05 | locus YNL067W, strain RPL9B, hits give low values 1.03 | locus YNL071W, strain lat1, hits give low values 1 | locus YNL128W, strain TEP1, hits give low values 1.04 | locus YNL183C, strain NPR1, hits give low values 0.969 | locus YNL209W, strain ssb2, hits give low values 1.02 | locus YNL233W, strain BNI4, hits give low values 1.02 | locus YNL248C, strain rpa49, hits give low values 0.982 | locus YNL250W, strain rad50, hits give low values 1.02 | locus YNL271C, strain bni1, hits give low values 1.04 | locus YNL298W, strain CLA4, hits give low values 1.02 | locus YNL307C, strain MCK1, hits give low values 1.03 | locus YNL322C, strain KRE1 (second series), hits give low values 1.01 | locus YNR049C, strain mso1, hits give low values 1.04 | locus YNR052C, strain pop2, hits give low values 1.02 | locus YOL012C, strain htz1 1.76 | locus YOL147C, strain pex11, hits give low values 1.03 | locus YOR001W, strain rrp6, hits give low values 1.01 | locus YOR061W, strain CKA2, hits give low values 1.02 | locus YOR069W, strain VPS5, hits give low values 1 | locus YOR070C, strain gyp1, hits give low values 1.01 | locus YOR080W, strain dia2, hits give low values 1.02 | locus YOR083W, strain WHI5, hits give low values 0.985 | locus YOR106W, strain vam3, hits give low values 0.992 | locus YOR136W, strain idh2, hits give low values 1.05 | locus YOR144C, strain elg1, hits give low values 1.02 | locus YOR184W, strain ser1, hits give low values 1.04 | locus YOR231W, strain MKK1, hits give low values 1.05 | locus YOR265W, strain rbl2, hits give low values 1.01 | locus YOR270C, strain vph1, hits give low values 1.02 | locus YOR290C, strain snf2, hits give low values 0.998 | locus YOR316C, strain cot1, hits give low values 1.02 | locus YPL051W, strain arl3, hits give low values 0.998 | locus YPL055C, strain LGE1, hits give low values 1.02 | locus YPL078C, strain atp4, hits give low values 0.988 | locus YPL106C, strain sse1, hits give low values 1.02 | locus YPL240C, strain hsp82, hits give low values 1.03 | locus YPL241C, strain CIN2, hits give low values 1 | locus YPL256C, strain CLN2, hits give low values 1.02 | locus YPR119W, strain clb2, hits give low values 1.02 | locus YPR141C, strain kar3, hits give low values 1.03 | locus YPR163C, strain tif3, hits give low values 1.04 | locus YPR167C, strain met16, hits give low values 1.03 | strain wtn01, hits give low values 1.03
